The values that follow come from the supplement of paper PMC3334620.

In all, about 33,000 sequences were measured (“E-score (-0.5 to 0.5)”: median about -0.043, highest 2% from about 0.37 on). The sample holds the highest values, similar sequences and a random draw of the others, so the mix is not that of the screen.

This test has as its target T1, Upc2 (UniProt Q12151).
T1 sequence: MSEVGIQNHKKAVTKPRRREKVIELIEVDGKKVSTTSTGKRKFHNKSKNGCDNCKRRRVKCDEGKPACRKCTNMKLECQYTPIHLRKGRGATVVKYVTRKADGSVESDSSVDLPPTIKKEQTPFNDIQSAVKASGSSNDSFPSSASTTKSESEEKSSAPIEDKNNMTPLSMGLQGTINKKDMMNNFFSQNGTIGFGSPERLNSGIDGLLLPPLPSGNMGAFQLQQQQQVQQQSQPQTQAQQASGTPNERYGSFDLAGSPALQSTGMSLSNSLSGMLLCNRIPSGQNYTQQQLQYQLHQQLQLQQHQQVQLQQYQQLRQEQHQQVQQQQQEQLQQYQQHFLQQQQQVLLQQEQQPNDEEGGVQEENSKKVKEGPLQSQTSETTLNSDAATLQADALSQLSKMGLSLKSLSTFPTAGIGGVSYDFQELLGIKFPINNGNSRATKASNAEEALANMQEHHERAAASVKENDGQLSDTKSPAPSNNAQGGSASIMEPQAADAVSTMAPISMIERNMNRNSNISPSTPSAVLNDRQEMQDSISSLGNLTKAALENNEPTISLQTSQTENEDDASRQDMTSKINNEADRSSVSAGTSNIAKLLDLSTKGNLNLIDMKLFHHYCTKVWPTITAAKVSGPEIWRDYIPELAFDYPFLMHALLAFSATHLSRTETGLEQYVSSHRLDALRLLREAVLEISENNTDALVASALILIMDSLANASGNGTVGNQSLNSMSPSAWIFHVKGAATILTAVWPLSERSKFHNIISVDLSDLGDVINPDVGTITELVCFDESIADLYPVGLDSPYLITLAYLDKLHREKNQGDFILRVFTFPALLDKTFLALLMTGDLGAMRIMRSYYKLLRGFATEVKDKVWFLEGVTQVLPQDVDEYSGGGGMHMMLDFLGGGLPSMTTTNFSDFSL
The test is described as follows: PBM E-score (8-mer binding enrichment) (E-score (-0.5 to 0.5)); higher = stronger / more preferred TF binding. The following applies: protein concentration: 200 nM; construct: GST-full length. How it is done: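 Universal 'all 10-mer' protein binding microarrays (Agilent AMADID 015681) probed with GST-tagged S. cerevisiae TFs (full-length or DBD) made by in vitro transcription/translation (PURExpress), about 100-200 nM. Bound TF was detected with fluorescent anti-GST. Each ungapped 8-mer (which stands for itself and its reverse complement) is scored by the PBM enrichment score (E-score), a modified Wilcoxon-Mann-Whitney statistic from -0.5 to +0.5, computed with the Universal PBM Analysis Suite. Scale: above 0.35 generally sequence-specific binding.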
Consider ACGAGTAG, for which the “PBM E-score” value is 0.368. Then ACAAGACT, with -0.00931; and GATGGTAC, with 0.139; and AACTGTAA, with 0.103.

As to ACCAAACG, the “PBM E-score” value worked out at 0.4.

Regarding CGCCTGTA, the “PBM E-score” value is -0.0476. With AACGTCAC, the “PBM E-score” value was -0.0182.

Consider GACGAGCA, for which the “PBM E-score” value is 0.00509.

As for AGGTACGG, the “PBM E-score” value stood at 0.354. As for AAACGAAG, the “PBM E-score” value stood at 0.464. Then CGTTAACC, with 0.348. Then AAGCCTAT, with -0.0475; and ACGACGAA, with 0.375. ATAGAACG: the “PBM E-score” value was 0.253. Then AACGAAGA, with 0.424; and TCCTACGA, with 0.256; and GTAACCGA, with 0.322. Next, GAGGTAGA: -0.0305; AAACGGTC: 0.344. For the sequence AGCCCTTC, the “PBM E-score” value stood at -0.211. CCGTACGA: the “PBM E-score” value was determined as 0.443. Consider AGTATGGA, for which the “PBM E-score” value is -0.128. Next, CCATACGC: 0.322. As for ATAACCTC, the “PBM E-score” value was found to be -0.0875.

ACGTATTG: the “PBM E-score” value was 0.209.

Turning to TACGACAA, the “PBM E-score” value was determined as 0.46.

For AAGGCCGT, the “PBM E-score” value is 0.244. Then CCGAGGCA, with -0.0905; and CTAGACCA, with -0.217. Then CATGGACA, with -0.178; and CTTGATCA, with -0.14. GATTCCCC: the “PBM E-score” value is -0.214. With GGCAACAA, the “PBM E-score” value is 0.0296. With CGTATAGC, the “PBM E-score” value came out at 0.483. Next, AAAATGTC: 0.14. Then CGTTTATA, with 0.45; and CGAATTCA, with 0.0713. Next, CCGTTTAG: 0.468. For CGGGAACG, the “PBM E-score” value is 0.404. Next, GACGAGGA: -0.00176; AGCGACCT: 0.132; AGTTATAC: 0.333. Then CGATACGC, with 0.267; and GGTGTCAA, with -0.169. Then AACGAGAA, with 0.422.

As for CGTCGTCC, the “PBM E-score” value was -0.154. On to GGTATGGA, for which the “PBM E-score” value worked out at -0.146. As to AGTGCAGC, the “PBM E-score” value was -0.22.

On to CTCGTAAC, for which the “PBM E-score” value amounted to 0.425. As for GCCAATAC, the “PBM E-score” value stood at 0.0787. In the case of CCGTAAGA, the “PBM E-score” value was found to be 0.21. For CTCGTATC, the “PBM E-score” value came out at 0.473. As to AGTCGTAA, the “PBM E-score” value is 0.379. Then CAACCAGC, with -0.203.

GTGGGGCA: the “PBM E-score” value is -0.058.

On to CACGACCA, for which the “PBM E-score” value was -0.0648. As to ATTGGAAC, the “PBM E-score” value amounted to -0.0244. Then AGCTGCAT, with -0.108; and ATATCTAC, with 0.0208; and CCTGCTTC, with -0.109. Then AAACGACG, with 0.476; and CCGAGCTC, with 0.197. Next, CCTCGTAC: 0.477.

On to CTAATTCA, for which the “PBM E-score” value was found to be -0.0938. Then GGCAAGGA, with -0.205; and GGTACACA, with -0.235; and GCCTATAC, with 0.276. Next, AGTAAAAA: -0.0254; CGTGATTA: 0.0822. In the case of ATTGGGAC, the “PBM E-score” value came to -0.218. Then CCAACGAG, with 0.091; and ATATACTC, with -0.0113. Next, GCTAACGA: 0.304; AGTAAACA: 0.0452; AATACGTC: 0.0421. Turning to AGCCTTGC, the “PBM E-score” value was -0.0435. Next, AAGCTTGG: 0.127; CCATCGAC: -0.247; AGCGAGGG: 0.245.

Consider CTGGTATC, for which the “PBM E-score” value is -0.187. Then GGCTCGGA, with 0.0556; and AGTCTCTA, with -0.0101.

For the sequence CGCCTATC, the “PBM E-score” value stood at -0.0576.

With ACCGTAAT, the “PBM E-score” value came out at 0.0464. Next, AGTTTACA: -0.0264.

TACGACCA: the “PBM E-score” value was determined as 0.45. Next, ATACGGCG: 0.43; CGTTCAAG: 0.407.
